The entries come from a sample that favours hits as a whole.
RBX1-CUL1 inh = inhibitors of human ROC1-CUL1 ubiquitin ligase activity; AID 1347404, 2020; 140,000 tested, 0.6% active; inhibition, % at 10 µM; in vitro K48 di-Ub FRET, acceptor:donor ratio, 45 min; in the data active = inhibition above about 25%
Target sequence (P62877 whole entry, looked up): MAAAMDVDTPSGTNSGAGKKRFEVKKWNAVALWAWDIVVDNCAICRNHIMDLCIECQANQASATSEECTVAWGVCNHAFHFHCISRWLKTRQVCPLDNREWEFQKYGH
Target sequence (Q13616 whole entry, looked up): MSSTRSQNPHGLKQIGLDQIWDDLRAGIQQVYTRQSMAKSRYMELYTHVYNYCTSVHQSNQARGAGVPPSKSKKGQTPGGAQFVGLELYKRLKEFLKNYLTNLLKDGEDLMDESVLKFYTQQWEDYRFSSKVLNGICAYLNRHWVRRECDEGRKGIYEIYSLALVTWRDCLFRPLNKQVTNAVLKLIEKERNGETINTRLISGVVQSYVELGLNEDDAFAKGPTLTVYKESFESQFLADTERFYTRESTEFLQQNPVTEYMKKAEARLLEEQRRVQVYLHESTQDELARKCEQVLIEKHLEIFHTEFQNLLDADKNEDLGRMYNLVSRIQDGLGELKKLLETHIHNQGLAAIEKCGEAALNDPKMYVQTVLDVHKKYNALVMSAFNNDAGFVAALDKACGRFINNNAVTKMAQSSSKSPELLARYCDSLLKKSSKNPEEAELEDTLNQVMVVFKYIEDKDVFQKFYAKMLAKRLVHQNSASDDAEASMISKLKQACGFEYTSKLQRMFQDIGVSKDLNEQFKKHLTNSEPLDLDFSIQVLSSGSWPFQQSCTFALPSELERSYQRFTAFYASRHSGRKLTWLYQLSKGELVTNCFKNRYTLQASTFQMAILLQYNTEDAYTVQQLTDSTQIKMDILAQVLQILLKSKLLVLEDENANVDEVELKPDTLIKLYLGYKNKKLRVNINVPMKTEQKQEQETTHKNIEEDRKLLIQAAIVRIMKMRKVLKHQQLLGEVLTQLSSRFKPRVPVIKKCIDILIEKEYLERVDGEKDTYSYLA
Hits are given with their value; 0 = inactive.

SMILES	RBX1-CUL1 inh
Fc1ccc(-c2nnc3sc(-c4cccnc4)nn23)cc1	0
CC(C)CN1C(=O)C(Cc2ccc(-c3cccc(C(=O)O)c3)o2)=NC1=S	28
O=C1N=C(Cc2ccc(-c3ccc(Cl)c(Cl)c3)o2)C(=O)N1Cc1ccccc1	0
COc1ccc(C(=O)OCC(=O)c2ccc(OC(=O)c3ccccc3)cc2)cc1	0
c1ccc2cc(N3CCCCC3)ncc2c1	65
CC(=O)N1CCc2cc(S(=O)(=O)NC(CC(C)C)C(=O)NCc3ccccc3)ccc21 (stereo not given)	0
O=c1cc(-c2ccccc2Cl)nc(-c2cccc(CN3CCC[C@@H](O)C3)c2)[nH]1	0
O=C1N=C(Cc2ccc(-c3ccccc3)o2)C(=O)N1Cc1ccc(Cl)cc1	0
CCOC(=O)C1=C(C)N=c2s/c(=C/c3ccc(O)cc3)c(=O)n2C1c1cc(OC)ccc1OC (stereo not given)	0
O=C(CNc1ccc(Cl)cc1Cl)NN=Cc1ccccc1OCc1ccccc1	0
COCCN(CC1CCCN(C2Cc3ccccc3C2)C1)C(=O)c1ccncc1 (stereo not given)	0
O=C(O)CCC(C(=O)O)N1C(=O)/C(=C/c2cccc(Br)c2)SC1=S (stereo not given)	0
Cc1noc(-c2ccc(N3CCCOCC3)nc2)n1	0
CC(C)(C)C1=NOC(O)(c2ccccc2)C1 (stereo not given)	0
N=C1N=NC(=O)N(c2ccccc2)C1Nc1cc(C(F)(F)F)cc(C(F)(F)F)c1 (stereo not given)	0
O=C1NN(c2ccccc2)C(=O)/C1=C/c1ccccc1OCCCOc1ccccc1	0
CCOc1ccc(N=C2S/C(=C\c3cc(Cl)c(OCC(=O)O)c(OC)c3)C(=O)N2CC)cc1	94
CCCCCCCCCCCCCCCCCCN(C)c1ccc(/C=C/c2cc[n+](C)cc2)cc1	0
CCCCCc1c(C)nc(SCCCC)[nH]c1=O	0
O=C(Nc1ccccc1NC(=O)C1CCCC1)C1CCCC1	0
CC1=NN(c2ccccc2)C(=O)/C1=C/c1cccc(OC2CSC2)c1	32
O=C(NNS(=O)(=O)c1ccc2c(c1)Cc1cc(S(=O)(=O)NNC(=O)c3ccco3)ccc1-2)c1ccco1	0
CCc1ccc(OCC(=O)NCc2c(C)nn(C)c2C)cc1	0
CCOC(=O)C1=C(C)N=c2s/c(=C/c3ccoc3)c(=O)n2C1c1ccc(OC)cc1 (stereo not given)	0
O=C1C(=C/C=C/c2ccccc2Cl)C(=O)N(c2ccccc2)C(=S)N1c1ccccc1	0
SMILES	RBX1-CUL1 inh
CC(C)CNC(=O)c1ccc(NC(=O)CCCOc2ccc(Cl)cc2Cl)cc1	0
CCN1CC(CNC(=O)c2cc(NC(=O)COC)cc3ncn(CCc4ccccc4)c23)CC1=O (stereo not given)	0
CCOc1cc(/C=C2\SC(=S)N(c3cccc(Cl)c3)C2=O)ccc1OCC(=O)O	33
CCCCCCOc1cc(/C=C/C(=O)O)c(OCCCCCC)cc1/C=C/C(=O)O	89
CC(C)(C)c1cc([N+](=O)[O-])c(N)cc1[N+](=O)[O-]	0
O=C1NC(=S)N(c2ccccc2)C(=O)/C1=C/c1cc(Br)ccc1O	0
N#CC(C#N)=C/C=C(/Cl)c1ccccc1	0
Cc1ccc(C2=NOC(=O)/C2=C\c2ccc(C)o2)cc1	48.6
O=C1NN(c2ccc(Cl)c(Cl)c2)C(=O)/C1=C/c1cc(Br)ccc1O	73
Cc1oc(-c2ccc(Cl)cc2)nc1CN1CCCCC1CCN1CCCC1=O (stereo not given)	0
COc1ccc(NC(=O)c2cc(F)c(F)cc2Cl)cc1OC	0
CN(C)c1ccc(/C=C/C2=NC(=O)NC(=O)C2)cc1	0
COC1=CC(=NC#N)C(Br)=CC1=NC#N	104
O=C(NN1C(=O)/C(=C/c2ccc(Cl)cc2Cl)SC1=S)c1ccccc1Cl	0
COc1ccc(N=C(N)SCc2ccc(CN(C)C)o2)cc1	0
CC(=O)Oc1cc(C(=O)Nc2ccc(Oc3ccccc3)cc2)cc(OC(C)=O)c1OC(C)=O	38
CCOC(=O)c1cc(-c2ccc([N+](=O)[O-])cc2)n(NC(=O)COc2ccccc2C)c1C	0
CCOC(=O)c1cccc(-n2c(C)cc(/C=C3\C(=O)NC(=O)N(c4ccc(C)c(C)c4)C3=O)c2C)c1	0
O=C1NC(=Nc2ccc(F)cc2)S/C1=C\c1ccc(OCc2cccc(C(=O)O)c2)cc1	0
CCOC(=O)c1c2c(n3ccccc13)C(=O)c1ccccc1C2=O	0
CCC(C)Oc1ccc(/C=C2\C(=O)N(c3ccccc3)N=C2C)cc1Br (stereo not given)	0
C=CCOc1ccc(/C=C2\SC(=S)N(c3ccc(OC)cc3)C2=O)cc1OCC	0
CC(=O)c1cc2c(cc1NC(=O)c1ccc3c(c1)OCO3)OCO2	0
CCOC(=O)c1ccc(NN2C(=O)c3ccc(Br)cc3C2=O)c([N+](=O)[O-])c1	0
O=C(CN(c1ccccc1F)S(=O)(=O)c1ccccc1)NCCSCc1cccc(Cl)c1	0
SMILES	RBX1-CUL1 inh
COc1cc(/C=C2/SC(=O)N(Cc3ccc(F)cc3)C2=O)cc(I)c1OCC(=O)O	98
O=C(CC(Sc1ccc(Cl)cc1)c1ccccc1)c1ccc(I)cc1 (stereo not given)	0
O=C1/C(=C/c2ccoc2)CCC/C1=C\c1ccoc1	97
Cc1nc2ccccc2nc1-c1nnc(SCC(=O)Nc2ccc(Cl)cc2)o1	0
CN(Cc1ccoc1)Cc1cccc(-c2nc(C3CCOC3)cc(=O)[nH]2)c1 (stereo not given)	0
CCOC(=O)c1c(NC(=O)c2ccc(C)cc2)sc2c1CCCCC2	0
Cc1cc(Br)ccc1NC(=O)CN1CCC(C)CC1	98
CCOc1cc(-c2ccc(O)cc2)cc(=O)c2c(C)oc(C)c12	0
Nc1ccccc1C#Cc1ccccc1	0
C=CCC1=C2c3ccccc3CC(C)(C)N2C(O)(C(=O)N2CCOCC2)C1=O (stereo not given)	0
CCOc1cc(/C=C2\SC(=S)N(c3ccccc3)C2=O)ccc1OCc1ccc(Cl)cc1Cl	0
CCOC(=O)C1=C(C)N=c2s/c(=C\c3cc(Cl)ccc3O)c(=O)n2C1c1ccc(OCC)cc1 (stereo not given)	0
COc1cccc(S(=O)(=O)NCC(=O)Nc2ccc3sc(C)nc3c2)c1	0
Cc1ccc(-c2[nH]nc3c2C(c2ccc4c(c2)OCO4)C(C#N)C(=N)O3)cc1 (stereo not given)	0
CCOC(=O)C1=C(C)N=c2s/c(=C\c3ccc(O)cc3)c(=O)n2C1c1ccc(OCC)cc1 (stereo not given)	0
CCOc1cc(C(=O)Nc2ccccc2Oc2ccccc2)cc(OCC)c1OCC	0
COc1ccc(OC)c(NS(=O)(=O)c2cccc3cccnc23)c1	0
COc1cc(OC)c([N+](=O)[O-])cc1/C=C1\C(=O)NC(=S)N(C)C1=O	0
c1ccc(CSc2nc3ccccc3o2)c(CSc2nc3ccccc3o2)c1	0
CC(=O)Nc1ccc(Oc2cc(NC(=O)c3ccccc3)cc([N+](=O)[O-])c2)cc1	0
Oc1c(Br)cc(Br)nc1Br	0
CN(C)/C=C1\C=C2C(=O)c3ccccc3N2C1=O	37.3
O=C1C(=O)N(CNc2ccccc2Cl)c2ccccc21	0
C=CCNS(=O)(=O)c1ccc(C(=O)Nc2ccc(C)cc2)cc1	0
OCc1ccc(C#Cc2ccccc2)o1	81
SMILES	RBX1-CUL1 inh
COc1cc2c(cc1OC)/C(=C/CC1(C)C(=O)CCC1=O)CCS2	0
O=C1NN(c2cccc(Br)c2)C(=O)/C1=C\c1cccc(OC(=O)c2cccs2)c1	87
CC(=O)NS(=O)(=O)c1ccc(-c2ccc(C=C3C(=O)NC(=S)NC3=O)o2)cc1	41.5
O=C1/C(=C\c2cccs2)C(c2ccccc2)=NN1c1ccc(Cl)c(Cl)c1	0
CCCCCCCC(=O)Nc1ccc(N(C)C)cc1	0
N#Cc1cnc2c(N=Nc3ccccc3Cl)c(N)nn2c1-c1nc2ccccc2s1	0
CCN1C(=O)/C(=C/c2cc(OC)c(OCC(=O)O)cc2Br)SC1=Nc1ccc(OC)cc1	0

Screening data from PubChem.
